# Data reported in ChEMBL document CHEMBL3433997, “St. Jude Leishmania screening dataset” (2016).
# Target: Solute carrier family 2, facilitated glucose transporter member 1 (Homo sapiens) (UniProt P11166)
# Assay: ST_JUDE_LEISH: Cytotoxicity at 2uM final concentration against transgenic Leishmania Mexicana promastigotes LmGLUT1 that are glucose transport deficient and complemented with the human glucose transporter GLUT1. Activity is measured by DNA content using SYBR green in vitro
# Type: functional
# Solute carrier family 2, facilitated glucose transporter member 1 (Homo sapiens), sequence (P11166 whole entry): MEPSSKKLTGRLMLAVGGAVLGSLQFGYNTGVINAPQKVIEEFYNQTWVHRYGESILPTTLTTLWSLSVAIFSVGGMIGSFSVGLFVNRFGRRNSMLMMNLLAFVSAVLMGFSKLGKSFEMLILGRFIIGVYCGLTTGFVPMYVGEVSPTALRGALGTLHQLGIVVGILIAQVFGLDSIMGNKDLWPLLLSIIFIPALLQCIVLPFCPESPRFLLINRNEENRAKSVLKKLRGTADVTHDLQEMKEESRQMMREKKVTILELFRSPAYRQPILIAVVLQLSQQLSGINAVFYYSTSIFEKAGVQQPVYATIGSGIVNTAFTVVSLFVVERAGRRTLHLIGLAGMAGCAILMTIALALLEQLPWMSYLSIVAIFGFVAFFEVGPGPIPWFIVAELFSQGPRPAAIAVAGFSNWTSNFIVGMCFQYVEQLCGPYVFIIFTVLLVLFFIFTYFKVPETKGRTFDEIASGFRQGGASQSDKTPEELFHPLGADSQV
row,Structure (SMILES),inhibition [%]
1,COc1cc(CNc2ncc(-c3ccsc3)c(-c3nccs3)n2)cc(OC)c1,1.79
2,CN1CCN(c2ccc(-c3cccc(NC(=O)c4cccc([N+](=O)[O-])c4)c3)nn2)CC1,3.29
3,COC(=O)c1cccc(NC(=O)NC2CCN(c3ccnc(Nc4ccc(F)cc4)n3)C2)c1 (stereo not given),2.08
4,Cc1cc(NCCC(=O)NCCOc2ccccc2)nc(NCCc2ccccc2)n1,7.78
5,COc1ccc2nc3cc(Cl)ccc3c(NCCCO)c2c1,0.97
6,N#Cc1cccc(-c2cccc(C(=O)NC3CCC(CCN4CCc5ccc(C#N)cc5CC4)CC3)c2)c1 (stereo not given),10.8
7,COc1cccc2c(N/N=C/c3ccccc3[N+](=O)[O-])ccnc12,4.82
8,O=C(NC1CCN(CCCc2ccccc2)CC1)c1ccc(-c2cccc(C(F)(F)F)c2)s1,1.95
9,COc1cc2c(cc1OCCN1CCC(N3CCCC3)CC1)N(C(=O)/C=C/c1ccccc1Cl)CC2,1.15
10,COc1ccc2nc(C)cc(NC3Cc4ccccc4C3)c2c1,7.7
11,CN1CCN(Cc2ccc(-c3ccc4c(Nc5cc(O)c(Cl)cc5F)ccnc4c3)o2)CC1,7.47
12,COc1ccc2nc3cc(Cl)ccc3c(NCCCCN3CCNCC3)c2c1,6.28
13,CCc1ccc(CN(Cc2ccc(C)cc2)Cc2ccc(NC(C)=O)cc2)cc1,2.72
14,N#Cc1cccc(Nc2ncc3c(-c4cccc(NC(=O)Cc5cccc(Cl)c5)c4)c[nH]c3n2)c1,3.15
15,O=C(/C=C/c1ccc(Cl)c(Cl)c1)NCCCCCCN1CCCN(C(=O)Nc2cc(F)cc(F)c2)CC1,0.71
16,COc1ccc(Cn2c(Nc3cccc(C(F)(F)F)c3)nc3cc(C(=O)NCCN4CCCC4)ccc32)cc1Cl,0.36
17,CC(C)COc1ccc(Cl)cc1Cc1ccc(-c2nc3cc(F)c(F)cc3[nH]2)o1,3.02
18,O=C(NCCCCN1CCC(c2ccc3c(c2OC(=O)c2ccc(NC(=O)c4ccc(Cl)cc4)cc2)CCCC3)CC1)c1ccc(NC(=O)c2ccc(Cl)cc2)cc1,3.25
19,Oc1ccc(CCNc2nc(NCCCOc3cccc(-c4ccccc4)c3)nc(N3CCNCC3)n2)cc1,2.65
20,CCN(CC)CCN(Cc1ccc(-c2ccc(C(F)(F)F)cc2)cc1)C(=O)Cn1c(CCc2cc(F)cc(F)c2F)nc(=O)c2ccccc21,2.05

row,Structure (SMILES),inhibition [%]
1,O=C(C=Cc1ccc(Cl)c(Cl)c1)NCCCCCN1CCC(CCCNC(=O)/C=C/c2ccccc2)CC1,3.12
2,CC(C)[C@H](NC(=O)c1ccc(O)c(-c2cccc(C(F)(F)F)c2)c1)C(=O)NC1CCCc2ccccc21 (stereo not given in full),3.9
3,Cn1nc(C(F)(F)F)cc1-c1ccc(C(=O)Nc2ccc3c(c2)CNCC3(C)C)s1,4.85
4,COc1cc(C)nc2ccc(NC(=O)c3ccc(C(=O)Nc4ccc5nc(C)cc(OC)c5c4)cc3)cc12,-1.93
5,COc1ccc(Cc2cccc(C(C(=O)NCc3cc(Cl)cc(Cl)c3)N3CCN(C)CC3)c2)cc1 (stereo not given),-1.02
6,Cc1cc(N2CCCC2)nc(Nc2ccc(NC(=O)C(C)Oc3ccccc3)cc2)n1 (stereo not given),10.6
7,COc1ccc(Nc2nc(NC3CCN(C)CC3)cc(-c3ccc(OC)cc3)n2)cc1,2.07
8,O=C(NCc1cccs1)[C@H](Cc1ccccc1)Nc1ccnc(NCCc2ccccc2)n1,-0.12
9,O=C(Nc1cccnc1)c1cc(-c2cc(Cl)ccc2O)n[nH]1,2.55
10,COc1ccc2nc(-c3ccc(C(=O)NCCCN4CCN(c5cc(Cl)ccc5OC)CC4)cc3)[nH]c2c1,0.75
11,CCn1c(Sc2ccc([N+](=O)[O-])c(C#N)c2)nnc1-c1cccc(Cl)c1,1.53
12,O=C(NC1CCCCC1)C1CCCN(C(=O)c2ccc(O)c(-c3ccc(Cl)c(Cl)c3)c2)C1 (stereo not given),0.15
13,CCC(CC)(CCC#N)CN(C[C@@H](O)[C@H](Cc1ccccc1)NC(=O)OC(C)(C)C)S(=O)(=O)c1ccc(OC)cc1,-0.65
14,O=C(CCN1C(=O)c2ccccc2C1=O)N1CCN(CC=Cc2ccccc2)CC1,-1.54
15,Cc1nc(N)nc(N)c1-c1ccc(Cl)c(Cl)c1,6.9
16,COc1ccc2nccc([C@@H](O)CN3CCC(NCCOc4c(C)cccc4F)CC3)c2c1,5.89
17,N=C(N)Nc1nc(-c2cccc(NC(=O)C(F)(F)F)c2)cs1,2.35
18,COc1ccc(NC(=O)[C@H](CC(C)C)Nc2cc(C)nc(NCCc3ccccc3OC)n2)cc1,1.28
19,COc1ccc(OC)c2c1CCN(C)C2Cc1cccc2ccccc12 (stereo not given),3.52
20,CC(C)CNCc1cccc(-c2ccc(CN(C(=O)NCCc3ccccc3)C3CCN(Cc4ccccc4)CC3)cc2)c1,75.8

# Target: Hexose transporter 1 (Plasmodium falciparum) (UniProt O97467)
# Assay: ST_JUDE_LEISH: Cytotoxicity at 2uM final concentration against transgenic Leishmania Mexicana promastigotes LmPfHT that are glucose transport deficient and complemented with the Plasmodium falciparum hexose transporter. Activity is measured by DNA content using SYBR green in vitro
# Type: functional
row,Structure (SMILES),inhibition [%]
1,COc1cc(CNc2ncc(-c3ccsc3)c(-c3nccs3)n2)cc(OC)c1,1.49
2,CN1CCN(c2ccc(-c3cccc(NC(=O)c4cccc([N+](=O)[O-])c4)c3)nn2)CC1,1.6
3,COC(=O)c1cccc(NC(=O)NC2CCN(c3ccnc(Nc4ccc(F)cc4)n3)C2)c1 (stereo not given),1.14
4,Cc1cc(NCCC(=O)NCCOc2ccccc2)nc(NCCc2ccccc2)n1,5.18
5,COc1ccc2nc3cc(Cl)ccc3c(NCCCO)c2c1,0.85
6,N#Cc1cccc(-c2cccc(C(=O)NC3CCC(CCN4CCc5ccc(C#N)cc5CC4)CC3)c2)c1 (stereo not given),8.62
7,COc1cccc2c(N/N=C/c3ccccc3[N+](=O)[O-])ccnc12,5.71
8,O=C(NC1CCN(CCCc2ccccc2)CC1)c1ccc(-c2cccc(C(F)(F)F)c2)s1,1.23
9,COc1cc2c(cc1OCCN1CCC(N3CCCC3)CC1)N(C(=O)/C=C/c1ccccc1Cl)CC2,2.02
10,COc1ccc2nc(C)cc(NC3Cc4ccccc4C3)c2c1,5.19
11,CN1CCN(Cc2ccc(-c3ccc4c(Nc5cc(O)c(Cl)cc5F)ccnc4c3)o2)CC1,4.6
12,COc1ccc2nc3cc(Cl)ccc3c(NCCCCN3CCNCC3)c2c1,6.49
13,CCc1ccc(CN(Cc2ccc(C)cc2)Cc2ccc(NC(C)=O)cc2)cc1,3.95
14,N#Cc1cccc(Nc2ncc3c(-c4cccc(NC(=O)Cc5cccc(Cl)c5)c4)c[nH]c3n2)c1,2.53
15,O=C(/C=C/c1ccc(Cl)c(Cl)c1)NCCCCCCN1CCCN(C(=O)Nc2cc(F)cc(F)c2)CC1,1.42
16,COc1ccc(Cn2c(Nc3cccc(C(F)(F)F)c3)nc3cc(C(=O)NCCN4CCCC4)ccc32)cc1Cl,-0.47
17,CC(C)COc1ccc(Cl)cc1Cc1ccc(-c2nc3cc(F)c(F)cc3[nH]2)o1,1.87
18,O=C(NCCCCN1CCC(c2ccc3c(c2OC(=O)c2ccc(NC(=O)c4ccc(Cl)cc4)cc2)CCCC3)CC1)c1ccc(NC(=O)c2ccc(Cl)cc2)cc1,0.15
19,Oc1ccc(CCNc2nc(NCCCOc3cccc(-c4ccccc4)c3)nc(N3CCNCC3)n2)cc1,2.83
20,CCN(CC)CCN(Cc1ccc(-c2ccc(C(F)(F)F)cc2)cc1)C(=O)Cn1c(CCc2cc(F)cc(F)c2F)nc(=O)c2ccccc21,0.76

row,Structure (SMILES),inhibition [%]
1,O=C(C=Cc1ccc(Cl)c(Cl)c1)NCCCCCN1CCC(CCCNC(=O)/C=C/c2ccccc2)CC1,2.68
2,CC(C)[C@H](NC(=O)c1ccc(O)c(-c2cccc(C(F)(F)F)c2)c1)C(=O)NC1CCCc2ccccc21 (stereo not given in full),2.89
3,Cn1nc(C(F)(F)F)cc1-c1ccc(C(=O)Nc2ccc3c(c2)CNCC3(C)C)s1,0.03
4,COc1cc(C)nc2ccc(NC(=O)c3ccc(C(=O)Nc4ccc5nc(C)cc(OC)c5c4)cc3)cc12,-1.5
5,COc1ccc(Cc2cccc(C(C(=O)NCc3cc(Cl)cc(Cl)c3)N3CCN(C)CC3)c2)cc1 (stereo not given),-1.26
6,Cc1cc(N2CCCC2)nc(Nc2ccc(NC(=O)C(C)Oc3ccccc3)cc2)n1 (stereo not given),15.9
7,COc1ccc(Nc2nc(NC3CCN(C)CC3)cc(-c3ccc(OC)cc3)n2)cc1,2.61
8,O=C(NCc1cccs1)[C@H](Cc1ccccc1)Nc1ccnc(NCCc2ccccc2)n1,-1.06
9,O=C(Nc1cccnc1)c1cc(-c2cc(Cl)ccc2O)n[nH]1,2.47
10,COc1ccc2nc(-c3ccc(C(=O)NCCCN4CCN(c5cc(Cl)ccc5OC)CC4)cc3)[nH]c2c1,0.77
11,CCn1c(Sc2ccc([N+](=O)[O-])c(C#N)c2)nnc1-c1cccc(Cl)c1,0.29
12,O=C(NC1CCCCC1)C1CCCN(C(=O)c2ccc(O)c(-c3ccc(Cl)c(Cl)c3)c2)C1 (stereo not given),1.83
13,CCC(CC)(CCC#N)CN(C[C@@H](O)[C@H](Cc1ccccc1)NC(=O)OC(C)(C)C)S(=O)(=O)c1ccc(OC)cc1,0.74
14,O=C(CCN1C(=O)c2ccccc2C1=O)N1CCN(CC=Cc2ccccc2)CC1,-1.32
15,Cc1nc(N)nc(N)c1-c1ccc(Cl)c(Cl)c1,5.53
16,COc1ccc2nccc([C@@H](O)CN3CCC(NCCOc4c(C)cccc4F)CC3)c2c1,3.49
17,N=C(N)Nc1nc(-c2cccc(NC(=O)C(F)(F)F)c2)cs1,2.8
18,COc1ccc(NC(=O)[C@H](CC(C)C)Nc2cc(C)nc(NCCc3ccccc3OC)n2)cc1,2.79
19,COc1ccc(OC)c2c1CCN(C)C2Cc1cccc2ccccc12 (stereo not given),3.87
20,CC(C)CNCc1cccc(-c2ccc(CN(C(=O)NCCc3ccccc3)C3CCN(Cc4ccccc4)CC3)cc2)c1,79.1
